Compound activity (PubChem)
UGM FP inh = Mtb UDP-galactopyranose mutase inhibition; AID 504406; purified UGM, fluorescence polarization probe displacement; hit rate 0.06% among 320,000; P9WIQ1; inhibition, % at 10 µM; in the data active means inhibition above about 10%, passing the limit was not always enough
Target sequence (P9WIQ1 whole entry, looked up): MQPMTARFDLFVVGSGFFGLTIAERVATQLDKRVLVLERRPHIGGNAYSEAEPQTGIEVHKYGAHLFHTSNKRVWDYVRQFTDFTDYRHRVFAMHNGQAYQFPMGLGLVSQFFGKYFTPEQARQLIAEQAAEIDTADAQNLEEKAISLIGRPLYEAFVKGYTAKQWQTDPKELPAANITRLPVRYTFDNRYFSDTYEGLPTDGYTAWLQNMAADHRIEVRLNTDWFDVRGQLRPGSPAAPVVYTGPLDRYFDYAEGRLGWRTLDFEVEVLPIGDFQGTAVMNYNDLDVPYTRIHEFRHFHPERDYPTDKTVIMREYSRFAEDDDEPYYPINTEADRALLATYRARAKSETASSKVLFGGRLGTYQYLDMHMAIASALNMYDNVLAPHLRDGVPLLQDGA
GDH-TPI counter-1 = GDH-TPI coupled enzyme inhibition counter-screen; GDH-TPI coupled enzyme counterscreen, NADH absorbance; inhibition, % at 4.8 µM; hit rate 1.2% among 360,000; AID 588335; in the data active means inhibition above about 30%;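 further: 0% = DMSO wells and 100% = wells lacking the enzyme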
Rv3671c inh = inhibitors of M. tuberculosis serine protease Rv3671c | P9WHR9 | inhibition, % at 5.96 µM | hit rate 0.048% among 320,000; in the data active means inhibition above about 38%;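 further: extracellular domain of Rv3671c used as enzyme; 0% = enzyme with DMSO and 100% = no enzyme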
Mtb bLac sens = beta-lactam sensitization of Mtb H37Rv; M. tuberculosis H37Rv growth with meropenem, percent inhibition; inhibition, % at 25 µM; hit rate 0.27% among 330,000; call rule not given here;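 further: growth measured after seven days incubation then overnight dye step; 0% = bacteria only wells and 100% = bacteria with antibiotic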
Mtb FBA inh = Mtb fructose-bisphosphate aldolase inhibition; purified M. tuberculosis FBA, fluorescence read-out; inhibition, % at 1 µM; hit rate 2.3% among 360,000; AID 588726;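 further: 0% = vehicle and 100% = reference inhibitor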
PriA SSB inh = blocks PriA binding to SSB C-terminal tail; AlphaScreen SSBct-PriA binding, biotinylated peptide; inhibition, % at 33 µM; AID 1272365; hit rate 0.6% among 430,000; in the data active means inhibition mostly above about 37%, no sharp cut-off; inactive means mostly below about 20%;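 further: plate controls were negative control peptide for no effect and reference peptide for full effect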
Mtb FBA confirm = Mtb FBA inhibition, confirmed. shares compounds with Mtb FBA inh. hit rate 78% among 5,600. purified M. tuberculosis FBA, fluorescence read-out. inhibition, % at 1 µM. AID 651616;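 further: 0% = vehicle wells and 100% = reference inhibitor wells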
GDH-TPI counter-2 = inhibits GDH-TPI coupling enzymes, flagging Mtb FBA hits. shares compounds with Mtb FBA inh. GDH-TPI coupled enzyme counterscreen, fluorescence. inhibition, % at 1 µM. hit rate 81% among 5,600; in the data active means inhibition above about 10%
* hit, by the source's call; ? = inconclusive; · = not tested or not shown; + = active, no number. Rows were chosen to be rich in hits. Some 3.2% of all compounds tested hit in one or more screens of this group. Unless noted, no stated cut-off is given here; in the data, active means inhibition above about 27%; inactive means the rest.

SMILES	UGM FP inh	GDH-TPI counter-1	Rv3671c inh	Mtb bLac sens	Mtb FBA inh	PriA SSB inh	Mtb FBA confirm	GDH-TPI counter-2
CC(CCC(C)C)=NNc1cc(C)c2ccccc2n1	·	·	·	·	·	-6.8	·	·
CC1(C)Oc2ccc3ccc(=O)oc3c2[C@@H](O)[C@@H]1O	1.4	17.9	-3.0	1.8	59.1*	-1.3	37.6*	27.3*
Cc1ccc(-c2cc(=O)c3cc(-n4cccc4)ccc3o2)cc1	·	·	·	·	·	-18.0	·	·
Cc1ccccc1-c1nc(NC(C)C)nc2ccsc12	·	21.7	·	·	64.3*	·	+	+
COc1cccc(OCC(=O)N2CCC3(CC2)CC(=O)c2ccccc2O3)c1	-4.8	0.3	-0.8	-6.8	9.2	8.0	·	·
CC(=O)OC[C@]12CC[C@H]3[C@@](C)(CC[C@H]4C(C)(C)CCC[C@]34C)[C@@H]1C[C@H](C1=CC(=O)O[C@@H]1OC(C)=O)O2	2.6	·	-9.6	2.8	·	·	·	·
Cc1cc(OCC(=O)N2CCC(C(=O)NCC(C)C)CC2)c2c3c(c(=O)oc2c1)CCCC3	-0.2	6.0	-2.3	3.3	6.3	-2.8	·	·
CC(NC(=O)c1ccccc1O)c1ccccc1 (stereo not drawn)	1.1	5.0	3.6	15.4	40.6*	-24.5	156.5*	121.9*
COc1ccc2[nH]c(-c3ccccc3)cc2c1	-0.1	8.0	-6.1	5.7	99.6*	-0.1	90.7*	71.5*
O=C(Nc1ccc(-c2ccc3nncn3n2)cc1)c1ccc2c(c1)OCO2	·	·	·	·	·	-11.0	·	·
COc1ccccc1-c1c(C(F)(F)F)oc2c(CN(C)C)c(O)ccc2c1=O	-2.7	13.8	-10.7	-1.6	2.9	-18.1	·	·
CCNC(=S)N(CCN(C)C)Cc1cc2cc3c(cc2[nH]c1=O)OCO3	0.5	13.8	-2.2	5.2	43.6*	-0.6	57.9*	42.8*
O=C(Cn1c(CN2CCOCC2)nc2ccccc21)N1CCCCCC1	·	·	·	·	·	-9.0	·	·
COc1ccc(C(=O)/C=C/c2cccc(OCc3ccccc3)c2)cc1CSCC(=O)O	-0.1	16.7	-9.6	0.6	0.6	5.2	·	·
CCCCCCCC[n+]1cccc2c3ccccc3ccc21	-1.6	-3.1	3.3	15.9	67.0*	-2.2	65.1*	41.9*
COc1cccc(/C=N/NC(=O)Cn2ccnc2C)c1	-0.5	0.7	-2.7	0.0	2.9	·	·	·
CSc1nc(NCc2ccccc2)c2c3c(sc2n1)CN(C)CC3	-2.6	5.5	3.8	72.5	72.3*	-2.7	140.4*	84.3*
O=c1oc(C2(O)CCCCC2)cc2ccc(/C=C/c3ccc(F)cc3)cc12	-3.2	8.3	3.0	12.7	31.6*	7.8	34.4*	24.0*
CCN(C(=O)c1cnc(NC(C)C)cc1C(F)(F)F)c1ccc(Cl)cc1Cl	4.9	10.3	5.3	1.3	50.6*	-12.3	85.2*	62.1*
COc1ccc(C(C)=NNc2nc(C)cc(-c3ccccc3)n2)cc1	·	·	·	·	·	-8.6	·	·
Cc1c(C(=O)O)oc2c3c(ccc12)OCCO3	-1.9	8.6	7.7	-3.4	59.8*	-5.5	98.7*	87.0*
CCOC(=O)c1nc2cc3n(c(C)c-2c1C)C(C)C(CC)=C3C (stereo not drawn)	-0.9	2.4	3.4	-6.3	34.2*	6.5	+	180.8*
CC1(C(=O)NCCc2ccccc2)Cc2c(-c3ccc4c(c3)OCO4)ccnc2O1 (stereo not drawn)	·	-6.2	·	·	46.2*	·	59.1*	41.0*
Cc1ccccc1OCC(=O)N1CCC(CN2CCN(C)C[C@@H]2C)CC1	·	·	·	·	·	-9.0	·	·
CC(CC(=O)NCc1ccc(F)cc1)=NNC(N)=S	·	·	·	·	·	-8.8	·	·
SMILES	UGM FP inh	GDH-TPI counter-1	Rv3671c inh	Mtb bLac sens	Mtb FBA inh	PriA SSB inh	Mtb FBA confirm	GDH-TPI counter-2
Cn1cccc1C(O)CNC(=O)CCc1ccc(C(F)(F)F)cc1 (stereo not drawn)	·	·	·	·	·	-7.0	·	·
O=C(Cc1ccc(F)cc1)OCc1cc(-c2cc3ccccc3o2)on1	·	·	·	·	·	-8.0	·	·
COCCCNc1nc(SCc2ccccc2)nc2sc3c(c12)CCC3	-1.1	18.3	-19.6	·	33.8*	-16.0	96.9*	77.7*
COC(=O)c1[nH]c2ccccc2c1Sc1ccccc1	-0.3	13.0	·	-4.1	77.3*	5.2	95.4*	73.5*
CCc1nnc2ccc(N3CCN(C(=O)Nc4ccc(C)c(C)c4)CC3)nn12	·	·	·	·	·	-7.0	·	·
CCCc1nnsc1C(=O)NC[C@H](O)c1ccc(SC)cc1	·	·	·	·	·	5.0	·	·
CN(C(=O)COc1ccc2ccc(=O)oc2c1)C1CCS(=O)(=O)C1 (stereo not drawn)	0.9	19.7	-6.3	-2.5	37.7*	-5.0	190.4*	146.9*
Cc1cc(C)c2c(n1)nn1c(Nc3ccc(C)c(Cl)c3)cc(C)nc21	·	·	·	·	·	2.0	·	·
O=C(c1ccc2c3c(cccc13)CC2)C1CCCN(CC2CC2)C1 (stereo not drawn)	0.4	8.2	2.9	-5.9	33.3*	12.6	5.6	-2.1
OCCNc1nc(-c2ccccc2)c2ccccc2n1	1.0	17.1	3.8	0.9	52.1*	-3.9	170.9*	147.7*
CCc1cc(=O)oc2c(C)c(OC(C)C(=O)NCCCn3ccnc3)ccc12 (stereo not drawn)	0.3	3.0	1.9	0.2	65.6*	2.2	77.5*	67.8*
COc1ccccc1C1=NC(c2ccccc2)CN1c1ccccc1 (stereo not drawn)	1.1	2.1	3.9	0.4	101.6*	-9.7	89.0*	63.4*
Cc1ccnc(NC(=O)CS(=O)(=O)Cc2ccccc2)c1	-0.4	8.4	4.3	-2.4	2.6	-8.4	·	·
CCSc1n[nH]c2nc3c(c(=O)n12)C1(CCCC1)Cc1ccccc1-3	0.8	3.8	9.1	7.1	28.3*	-5.8	-1.6	-4.0
O=C(CCOc1ccccc1)Nc1ccc(Cc2ccc(NC(=O)CCOc3ccccc3)cc2)cc1	·	·	·	·	·	-13.0	·	·
COC(=O)c1scc2c(=O)cc(C(F)(F)F)[nH]c12	-1.0	-3.1	6.7	-0.6	29.4*	-7.3	·	+
CCOC(=O)COc1c(-c2ccc(OC)cc2)oc2ccccc2c1=O	-0.1	42.9*	5.8	99.2	67.6*	-29.9	+	+
COC(=O)Nc1c(-c2ccccc2)nc2ccccn12	-1.6	1.8	0.5	?	74.6*	5.4	188.4*	140.2*
COC(=O)NN=Cc1ccc(-c2cccc(Cl)c2)o1	·	·	·	·	·	-1.1	·	·
COc1ccc(OC)c2c1CCC2=O	0.0	9.1	3.6	-13.7	30.3*	-2.8	70.8*	51.1*
COCCOC(=O)CSc1ncccc1-c1nc2cc(C)c(C)cc2[nH]1	3.0	28.8	-5.0	-4.4	29.7*	7.5	191.0*	156.1*
COc1cccc(C=NNC(=O)c2c(C)nc3ccc(Cl)cn23)c1OC	·	·	·	·	·	-0.2	·	·
O=C(NC[C@@H](c1cccs1)N1CCc2ccccc21)c1ccccc1Br	·	·	·	·	·	19.0	·	·
O=c1[nH]cnc2nc(-c3ccccc3)c(-c3ccccc3)nc12	-1.5	9.7	-2.2	4.5	50.0*	-3.7	8.0	3.5
